Assay results from the supplement of paper PMC6555819.

Assays:
Assay in all cases: PBM binding z-score (relative to random genomic background probes); higher = stronger binding; sequences stand for … in GC…GCGATTGACAGCGTAGAATGAAGG
[1] = test system: RARb homodimer (NR concentration 270 nM)
How it was run: (§1)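 Binding buffer was PBS pH 7.4 with 2% milk, 0.02% Triton X-100, 1 mM DTT, 0.2 mg/mL BSA and 0.4 mg/ml salmon testes DNA. In it, ligand-free nuclear receptor dimers were incubated 1 h on custom Agilent 4×180K protein-binding microarrays carrying double-stranded probes. Antibodies against each partner (one per run) detected binding, and z-scores were calculated against random background probes after regression normalization of scanned fluorescence.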

[2] = test system: RARg:RXRa (NR concentration 270 nM, RXRa partner concentration 90 nM)
How it was run: as §1

[3] = test system: RARg homodimer (NR concentration 270 nM)
How it was run: as §1

[4] = test system: RXRa DBDmut IVT, anti-RXR (DBD mutation: RXRa K156A/R161A, NR concentration 90 nM)
How it was run: as §1

[5] = test system: RXRa homodimer (NR concentration 180 nM)
How it was run: as §1

[6] = test system: THRa:RXRa (NR concentration 90 nM, RXRa partner concentration 90 nM)
How it was run: as §1

[7] = test system: THRa homodimer (NR concentration 90 nM)
How it was run: as §1

[8] = test system: VDR homodimer (NR concentration 270 nM)
How it was run: as §1

## TCTTGTAGATCAACAGGAGGTTAAGATAGATCGA
[1]
  PBM binding z-score: 0.539
[2]
  PBM binding z-score: 1.16
[3]
  PBM binding z-score: 0.391
[4]
  PBM binding z-score: 0.496
[5]
  PBM binding z-score: 1.04
[6]
  PBM binding z-score: 0.854
[7]
  PBM binding z-score: -0.513
[8]
  PBM binding z-score: -0.27

## AGAACGAGGGCACGCTGAGTTGATACCAGAGTAG
[1]
  PBM binding z-score: 1.13
[2]
  PBM binding z-score: 1.91
[3]
  PBM binding z-score: 2.16
[4]
  PBM binding z-score: 1.46
[5]
  PBM binding z-score: 1.44
[6]
  PBM binding z-score: 1.74
[7]
  PBM binding z-score: 0.271
[8]
  PBM binding z-score: 1.98

## GCATATAGGAAATACAAGGTGAAAGTCCGATTGT
[1]
  PBM binding z-score: 0.623
[2]
  PBM binding z-score: 0.263
[3]
  PBM binding z-score: 0.484
[4]
  PBM binding z-score: 0.294
[5]
  PBM binding z-score: 0.281
[6]
  PBM binding z-score: 1.94
[7]
  PBM binding z-score: 0.81
[8]
  PBM binding z-score: -0.126

## ATATGTAGGTTATCGGGTCATTCTGTTTGCGCAT
[1]
  PBM binding z-score: 2.91
[2]
  PBM binding z-score: 3.37
[3]
  PBM binding z-score: 2.21
[4]
  PBM binding z-score: 1.77
[5]
  PBM binding z-score: 3.44
[6]
  PBM binding z-score: 3.38
[7]
  PBM binding z-score: 2.96
[8]
  PBM binding z-score: 3.53

## ATCGAAAGGTCGAGAGGTGAGTATACAGAAAGGC
[1]
  PBM binding z-score: 3
[2]
  PBM binding z-score: 4.69
[3]
  PBM binding z-score: 4.09
[4]
  PBM binding z-score: 0.518
[5]
  PBM binding z-score: 4.53
[6]
  PBM binding z-score: 2.37
[7]
  PBM binding z-score: -0.0205
[8]
  PBM binding z-score: 0.542

## ATATGTACGTTATCGGGTCATTCAGTTTGCGCAT
[1]
  PBM binding z-score: 2.25
[2]
  PBM binding z-score: 2.06
[3]
  PBM binding z-score: 1.64
[4]
  PBM binding z-score: 1.78
[5]
  PBM binding z-score: 2.34
[6]
  PBM binding z-score: 3.26
[7]
  PBM binding z-score: 2.69
[8]
  PBM binding z-score: 4.2

## CTACCAAGGTGAACAGGGTCGTTGATTACTATTC
[1]
  PBM binding z-score: 1.71
[2]
  PBM binding z-score: 1.51
[3]
  PBM binding z-score: 1.17
[4]
  PBM binding z-score: 1.08
[5]
  PBM binding z-score: 1.87
[6]
  PBM binding z-score: 2.87
[7]
  PBM binding z-score: 1.68
[8]
  PBM binding z-score: 1.92

## GCAGACAGGTGAAATGCAGGTAACTCAGGGTGGC
[1]
  PBM binding z-score: 0.337
[2]
  PBM binding z-score: 0.64
[3]
  PBM binding z-score: 0.23
[4]
  PBM binding z-score: -0.341
[5]
  PBM binding z-score: 0.602
[6]
  PBM binding z-score: 1.38
[7]
  PBM binding z-score: -0.107
[8]
  PBM binding z-score: -0.285

## CCGACTTGGGCAAGGTTACCATAACGCACAGCCA
[1]
  PBM binding z-score: 0.919
[2]
  PBM binding z-score: 0.796
[3]
  PBM binding z-score: 0.586
[4]
  PBM binding z-score: 0.164
[5]
  PBM binding z-score: 1.05
[6]
  PBM binding z-score: 1.17
[7]
  PBM binding z-score: 0.449
[8]
  PBM binding z-score: 0.117

## CGAACGAGGGCATAAGTTGATAGCAAATGCCGAT
[1]
  PBM binding z-score: 0.864
[2]
  PBM binding z-score: 1.23
[3]
  PBM binding z-score: 1.25
[4]
  PBM binding z-score: 2.53
[5]
  PBM binding z-score: 0.665
[6]
  PBM binding z-score: 0.587
[7]
  PBM binding z-score: -0.473
[8]
  PBM binding z-score: 1.04

## ATCTCTAGGTAACCAAGTTCAGTTAATGCCGAAC
[1]
  PBM binding z-score: 1.74
[2]
  PBM binding z-score: 1.09
[3]
  PBM binding z-score: 1.12
[4]
  PBM binding z-score: 1.33
[5]
  PBM binding z-score: 0.444
[6]
  PBM binding z-score: 1.97
[7]
  PBM binding z-score: 1.43
[8]
  PBM binding z-score: 3.19

## ACTAGTTGGTCAGCTGAGTTCACACACAATTCGG
[1]
  PBM binding z-score: 2.53
[2]
  PBM binding z-score: 1.78
[3]
  PBM binding z-score: 2.11
[4]
  PBM binding z-score: 2.27
[5]
  PBM binding z-score: 1.64
[6]
  PBM binding z-score: 3.33
[7]
  PBM binding z-score: 1.05
[8]
  PBM binding z-score: 6.71

## ACAGACAGGTGAGTGAAGGTAAGTCAGCTGGACG
[1]
  PBM binding z-score: 0.373
[2]
  PBM binding z-score: 0.45
[3]
  PBM binding z-score: 0.335
[4]
  PBM binding z-score: -0.68
[5]
  PBM binding z-score: 0.274
[6]
  PBM binding z-score: 1.03
[7]
  PBM binding z-score: -0.473
[8]
  PBM binding z-score: -0.657

## TCGAGTAGGGTAGGGGCATTCAGAATGGCGTCGA
[1]
  PBM binding z-score: 0.89
[2]
  PBM binding z-score: -0.0257
[3]
  PBM binding z-score: -0.315
[4]
  PBM binding z-score: 0.328
[5]
  PBM binding z-score: 0.411
[6]
  PBM binding z-score: 0.763
[7]
  PBM binding z-score: 0.794
[8]
  PBM binding z-score: 0.663

## CCTCGGAGGACAGCAGGAGGTCAGAGCTGCCAGA
[1]
  PBM binding z-score: 3.24
[2]
  PBM binding z-score: 3.07
[3]
  PBM binding z-score: 2.93
[4]
  PBM binding z-score: -0.25
[5]
  PBM binding z-score: 1.56
[6]
  PBM binding z-score: 2.41
[7]
  PBM binding z-score: 0.786
[8]
  PBM binding z-score: 0.762

## ACTAGCAGGGCAAGTTTGGGTCACTCAAACAAAG
[1]
  PBM binding z-score: 2.59
[2]
  PBM binding z-score: 3.35
[3]
  PBM binding z-score: 2.64
[4]
  PBM binding z-score: 0.437
[5]
  PBM binding z-score: 1.38
[6]
  PBM binding z-score: 3.17
[7]
  PBM binding z-score: 1.08
[8]
  PBM binding z-score: 0.258

## TCATATAGGTAATACAGATGAAAGTCGGCATCTA
[1]
  PBM binding z-score: -0.481
[2]
  PBM binding z-score: 0.349
[3]
  PBM binding z-score: 0.543
[4]
  PBM binding z-score: 1.28
[5]
  PBM binding z-score: 1.09
[6]
  PBM binding z-score: -0.0206
[7]
  PBM binding z-score: -0.254
[8]
  PBM binding z-score: 0.0563

## CCTTACGGGTCAAGGCTATAGCACGGGTGGTACG
[1]
  PBM binding z-score: 2.91
[2]
  PBM binding z-score: 4.66
[3]
  PBM binding z-score: 4.36
[4]
  PBM binding z-score: 0.343
[5]
  PBM binding z-score: 5.14
[6]
  PBM binding z-score: 2.39
[7]
  PBM binding z-score: -0.0277
[8]
  PBM binding z-score: 0.575

## ATCGAAAGGTCGACGAGGTGATTATACACCGTTT
[1]
  PBM binding z-score: 2.78
[2]
  PBM binding z-score: 4.21
[3]
  PBM binding z-score: 3.9
[4]
  PBM binding z-score: 1.34
[5]
  PBM binding z-score: 4.35
[6]
  PBM binding z-score: 3.58
[7]
  PBM binding z-score: 0.498
[8]
  PBM binding z-score: 1.54

## ATTTCTAGGTAAAGATAGTTCAGTGAATGCAAAT
[1]
  PBM binding z-score: 0.935
[2]
  PBM binding z-score: 0.671
[3]
  PBM binding z-score: 0.813
[4]
  PBM binding z-score: 0.38
[5]
  PBM binding z-score: 0.418
[6]
  PBM binding z-score: 1.02
[7]
  PBM binding z-score: 0.00694
[8]
  PBM binding z-score: 0.94

## TCGAGTAGGTTAGGGGCATTCATAATGGCGTCGA
[1]
  PBM binding z-score: 0.847
[2]
  PBM binding z-score: 0.406
[3]
  PBM binding z-score: 0.583
[4]
  PBM binding z-score: 0.422
[5]
  PBM binding z-score: 0.801
[6]
  PBM binding z-score: 0.804
[7]
  PBM binding z-score: 0.251
[8]
  PBM binding z-score: 0.868

## CAAACTAGGTCAAGATCAAAGTCGGTTTGTGCCA
[1]
  PBM binding z-score: 2.77
[2]
  PBM binding z-score: 3.45
[3]
  PBM binding z-score: 4.74
[4]
  PBM binding z-score: 1.66
[5]
  PBM binding z-score: 2.69
[6]
  PBM binding z-score: 2.75
[7]
  PBM binding z-score: 0.747
[8]
  PBM binding z-score: 0.787

## CTTCCAAGGTGAACAAGGTCGTTGATTACTATTC
[1]
  PBM binding z-score: 2.18
[2]
  PBM binding z-score: 1.8
[3]
  PBM binding z-score: 1.62
[4]
  PBM binding z-score: 1.57
[5]
  PBM binding z-score: 1.69
[6]
  PBM binding z-score: 3.41
[7]
  PBM binding z-score: 2.03
[8]
  PBM binding z-score: 2.34

## CAAACTAGCTCACCGGAAGGTCAAAGTCCGCATG
[1]
  PBM binding z-score: 3.98
[2]
  PBM binding z-score: 3.23
[3]
  PBM binding z-score: 2.5
[4]
  PBM binding z-score: 0.916
[5]
  PBM binding z-score: 3.25
[6]
  PBM binding z-score: 2.67
[7]
  PBM binding z-score: 1.55
[8]
  PBM binding z-score: 2.17

## CCTCGGAGAACAGAAGGTCAGAGCTGTCCGCTTT
[1]
  PBM binding z-score: 2.93
[2]
  PBM binding z-score: 2.11
[3]
  PBM binding z-score: 1.99
[4]
  PBM binding z-score: 0.355
[5]
  PBM binding z-score: 2.01
[6]
  PBM binding z-score: 1.77
[7]
  PBM binding z-score: -0.175
[8]
  PBM binding z-score: 0.014

## ACAGACAGGTGATGAAGGTAACTTAGGCTATCAT
[1]
  PBM binding z-score: 0.348
[2]
  PBM binding z-score: 0.286
[3]
  PBM binding z-score: 0.467
[4]
  PBM binding z-score: -0.093
[5]
  PBM binding z-score: 0.298
[6]
  PBM binding z-score: 0.532
[7]
  PBM binding z-score: 0.0402
[8]
  PBM binding z-score: 0.0918

## TCTTGTAGATCACCAGGTTAAGAAAGCTGGCCAA
[1]
  PBM binding z-score: 0.501
[2]
  PBM binding z-score: 0.343
[3]
  PBM binding z-score: -0.0575
[4]
  PBM binding z-score: 1.03
[5]
  PBM binding z-score: 1.06
[6]
  PBM binding z-score: 1.06
[7]
  PBM binding z-score: 0.422
[8]
  PBM binding z-score: 0.245

## GCTCGTAGATCAAGGTTAAGAAAGACTAAGCTAA
[1]
  PBM binding z-score: -0.0448
[2]
  PBM binding z-score: 0.0431
[3]
  PBM binding z-score: -0.0396
[4]
  PBM binding z-score: -0.285
[5]
  PBM binding z-score: 0.709
[6]
  PBM binding z-score: 0.978
[7]
  PBM binding z-score: -0.631
[8]
  PBM binding z-score: -0.34
